Sampled rows, rich in hits. Any-hit rate of the full collection: about 2.2%.
Mito fusion act: blocks mitochondrial division or promotes mitochondrial fusion | S. cerevisiae fusion-defective mutant growth rescue, CellTiterGlo 48 h | Potency, µM (top dose mostly 46.1 µM), hits mostly activators | 0.23% of 320,000 active | AID 485298; also: nearly all actives have a fitted effect of over 45% in size
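Yeast fusion mutant, YPEG (non-fermentable carbon), compound, 48 h at 37C non-permissive; CellTiterGlo added, 10 min RT, luminescence read. Rescued growth = division inhibition.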
Abeta rescue: restores growth of yeast expressing A-beta42 peptide. AID 1347071. yeast expressing A-beta42, growth rescue, OD600, 48 h; response scale: 0% DMSO, 100% iron-clioquinol control. 0.063% of 410,000 active. Potency, µM (doses to about 46.1 µM), actives largely listed as activators; also: nearly all actives have a fitted effect of over 55% in size
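Yeast A-beta toxicity model in growth medium with pinned compounds, 48 h at 30 C; growth read as absorbance at 600 nm. Normalized to FeCl3/clioquinol equimolar mix (positive) and DMSO (negative).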
aSyn rescue: alpha-synuclein toxicity inhibition in yeast; Yeast expressing alpha-synuclein, growth rescue, BacTiter-Glo, 24 h; Potency, µM (titrated, usually from 46.1 µM), usual class: activators; 0.14% of 370,000 active; AID 652106; also: nearly all actives have a fitted effect of over 65% in size
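Rescue of yeast growth: cells expressing toxic alpha-synuclein, induced in galactose at OD600 0.02, incubated with compound 24 h at 30 C. ATP luminescence quantified growth; inhibitors of toxicity appear as activators.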
FUS yeast rescue: suppressors of FUS proteinopathy in yeast. S. cerevisiae FUS-expressing, growth rescue, OD600, 24 h. Potency, µM (series often up to 76.6 µM), usual class: activators. 0.24% of 390,000 active; also: nearly all actives have a fitted effect of over 55% in size
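Cultures pregrown in 2.5% raffinose medium are shifted to minimal medium containing 2% galactose to express toxic FUS. Compounds are tested at several concentrations. After 24hr at 30C, growth is quantified at 600 nm absorbance.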
TDP-43 yeast inh: inhibitors of TDP-43 toxicity in yeast. TDP-43 expressing yeast growth rescue, BacTiter-Glo, 24 h. Potency, µM (series often up to 46.1 µM), hits mostly activators. 1.8% of 410,000 active; also: nearly all actives have a fitted effect of over 50% in size
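Yeast expressing TDP-43 (pregrown in raffinose, seeded at OD600=0.02 in galactose medium) exposed to compounds 24 hr at 30 deg C. Growth read by BacTiter-Glo luminescence; rescue of toxicity appears as increased signal.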
Each line names hits and unclear results; the compound was inactive in the other large screens. Calls follow the shape of the dose curve; as a rule, active = well fitted curve in the direction sought with a large enough effect; inconclusive = small, poorly fitted or top-dose-only effect, or another doubt; inactive = no such curve, though single readings can be large; an effect the other way counts as inactive or inconclusive.

CCOc1ccc(-c2[nH]ncc2Oc2ccccc2OCC)c(O)c1	aSyn rescue inconclusive, TDP-43 yeast inh 18µM
Cc1ccc(S(=O)(=O)N(CC(O)Cn2c3ccccc3c3ccccc32)c2cccc(C(=O)NCCO)c2)cc1 (stereo unspecified)	FUS yeast rescue 20µM (no result: Mito fusion act)
O=C(COc1ccccc1F)N1CCc2ccccc2C1	TDP-43 yeast inh inconclusive
CC(C)(C)OC(=O)N[C@@H](Cc1ccccc1)c1nnc(S(=O)(=O)Cc2cccc(F)c2)o1	TDP-43 yeast inh 5µM
O=c1[nH]c(=S)[nH]c2c1C(c1ccccc1)OC(C1CCCCC1)C2 (stereo unspecified)	none (no result: Mito fusion act)
Cc1scc(C(=O)N2CCN(c3ccc(Cl)cc3)CC2)c1C	TDP-43 yeast inh 14µM
Cc1cccc(NC(=O)c2ccc(COc3ccc(Cl)cc3Cl)o2)n1	FUS yeast rescue inconclusive, TDP-43 yeast inh 18µM
CCc1ccc(NC(=O)Cn2c(=O)c(CNc3ccccc3)cc3cc(OC)c(OC)cc32)cc1	none (no result: Mito fusion act, aSyn rescue)
CCOc1cc2c(cc1O)CCC1C2CCC2(C)C(O)CCC12 (stereo unspecified)	TDP-43 yeast inh 16µM (no result: Mito fusion act, FUS yeast rescue)
CCn1ccc2c(OCC(=O)Nc3ccccc3C)cccc2c1=O	TDP-43 yeast inh 13µM (no result: Mito fusion act, aSyn rescue)
O=[N+]([O-])c1ccccc1/C=N/N1CCN(c2ccncc2S(=O)(=O)N2CCCCC2)CC1	Mito fusion act 11µM, TDP-43 yeast inh inconclusive
CN(N=O)c1ccc(/C=C/c2ccccc2)cc1	none (no result: Mito fusion act, Abeta rescue, FUS yeast rescue, TDP-43 yeast inh)
O=C(NNC(=O)C(Cl)Cl)c1cnn(-c2ccccc2)c1C(F)(F)F	aSyn rescue 16µM
O=C1CSC(=S)N1c1ccccc1	none (no result: Mito fusion act, FUS yeast rescue)
Cc1ccccc1-c1ccc(CN2C(C)C(=O)N(Cc3cn(Cc4ccco4)nn3)CCS2(=O)=O)cc1 (stereo unspecified)	aSyn rescue inconclusive, FUS yeast rescue inconclusive, TDP-43 yeast inh 35µM (no result: Mito fusion act)
Cc1ccc(S(=O)(=O)N2CCN(c3nc(-c4ccc(C)s4)nc4ccccc34)CC2)cc1	none (no result: Mito fusion act, Abeta rescue, FUS yeast rescue, TDP-43 yeast inh)
O=C(COc1c(Br)cc(Br)c2cccnc12)N1CCc2ccccc2C1	Mito fusion act inconclusive, aSyn rescue 13µM, TDP-43 yeast inh inconclusive
Cc1nc(N2CCN(C(=O)c3ccco3)CC2)nc2c1C(=O)CC(C)C2 (stereo unspecified)	TDP-43 yeast inh inconclusive
O=C(C1CC1)n1cc(C(=S)N2CCOCC2)c2ccccc21	none
Cc1ccc2c(c1)N(C(=O)CCC(=O)NCc1ccccc1)CC(C)O2 (stereo unspecified)	none
CC(O)CNc1nc2sc3c(c2c(=O)n1CCc1ccccc1)CCCCC3 (stereo unspecified)	Mito fusion act 20µM, FUS yeast rescue inconclusive
COc1ccc(CNC(=O)C2(C)Cc3c(-c4ccc(C(N)=O)cc4)ccnc3O2)cc1OC (stereo unspecified)	none (no result: Mito fusion act)
O=[N+]([O-])c1ccc(N/N=C2\CC3CC=CC23)c([N+](=O)[O-])c1 (stereo unspecified)	TDP-43 yeast inh 35µM
Nc1c(C(=O)c2ccc(Br)s2)oc2ccccc12	Mito fusion act inconclusive, TDP-43 yeast inh 13µM
CCCCC1CC2=C(C(=O)OC(C)(C)O2)C(c2cccc3ccccc23)O1 (stereo unspecified)	TDP-43 yeast inh inconclusive (no result: Mito fusion act)
Cc1ccc2c(c1)N(C(=O)CCC(=O)NCc1cccc(Cl)c1)CC(C)O2 (stereo unspecified)	Mito fusion act 16µM, TDP-43 yeast inh inconclusive
Clc1ccc(CSc2nnc(-c3ccncc3)o2)cc1	TDP-43 yeast inh 6.3µM (no result: aSyn rescue)
COc1ccc(-c2nc3ccccc3n3c(-c4ccccc4)c4c(=O)n(C)c(=O)n(C)c4c23)cc1OC	none (no result: Mito fusion act, aSyn rescue)
COCCCNC(=O)Cn1nc(Cc2ccncc2)c2ccccc2c1=O	none (no result: Mito fusion act, Abeta rescue, aSyn rescue, TDP-43 yeast inh)
O=C(CN(CCc1c[nH]c2ccccc12)S(=O)(=O)c1ccccc1)N1CCCCCC1	none (no result: Mito fusion act, Abeta rescue, FUS yeast rescue, TDP-43 yeast inh)
COC(=O)[C@]1(CNC(=O)C(F)(F)F)CC(=O)N(C)[C@@H]1c1ccccc1	none (no result: Mito fusion act, Abeta rescue, aSyn rescue, TDP-43 yeast inh)
CC(C)NC(=O)NC(=O)COC(=O)C1CCCN1C(=O)c1cccs1 (stereo unspecified)	none
Cc1nc(NC(=O)c2c(-c3ccccc3)c(-c3ccccc3)nn(C)c2=O)sc1C	none (no result: Mito fusion act, aSyn rescue)
CCCCNC(=O)Cn1c(SCc2cccc(F)c2)nc2ccncc21	none (no result: Mito fusion act, Abeta rescue, FUS yeast rescue, TDP-43 yeast inh)
O=C(Nc1cc(F)ccc1F)N1CCC(CN2CCCC2)CC1	none (no result: Mito fusion act, aSyn rescue)
O=C(CCCOc1ccc(Cl)cc1Cl)N/N=C/c1ccccc1O	Abeta rescue inconclusive, aSyn rescue 22µM, TDP-43 yeast inh inconclusive (no result: FUS yeast rescue)
CC1CCN(C(c2ccc(F)cc2)c2sc3nc(-c4ccco4)nn3c2O)CC1 (stereo unspecified)	none (no result: Mito fusion act, aSyn rescue)
O=[N+]([O-])c1ccc(N/N=C2\CC3CC=CC23)cc1 (stereo unspecified)	none
Cc1ccc(-c2ccc(CN3C(C)C(=O)N(Cc4cn(Cc5ccco5)nn4)CCS3(=O)=O)cc2)c(C)c1 (stereo unspecified)	aSyn rescue inconclusive, FUS yeast rescue inconclusive, TDP-43 yeast inh 35µM (no result: Mito fusion act)
O=[N+]([O-])c1cccnc1N1CCC(c2cc(-c3ccc(Cl)cc3Cl)n[nH]2)CC1	Abeta rescue inconclusive, aSyn rescue inconclusive, FUS yeast rescue 25µM, TDP-43 yeast inh inconclusive
Cn1ccc2c(-c3ccc(CO)cc3)cc3c(c21)C1CCC3O1 (stereo unspecified)	aSyn rescue inconclusive (no result: Mito fusion act)
Cc1nc(Nc2ccc3c(c2)OCCO3)c2c(C)c(C)sc2n1	FUS yeast rescue inconclusive, TDP-43 yeast inh 11µM
CC(C)c1ccc(NC(=O)COC(=O)[C@@H]2CCCN2C(=O)c2cccs2)cc1	FUS yeast rescue inconclusive, TDP-43 yeast inh 35µM (no result: Mito fusion act)
c1ccc(CN2CCN(Cc3c[nH]c4ccccc34)CC2)cc1	none

From PubChem
